Results published in paper PMC5540273 (PLoS ONE, 2017).

Assays:
Details in all cases: concentration: 1 μM, replicates: in singlicate; n = 1
CDKL5 = system: CDKL5
CHEK1 = system: CHEK1
CHEK2 = system: CHEK2
CIT = system: CIT
CLK1 = system: CLK1
CLK2 = system: CLK2
CLK3 = system: CLK3
CLK4 = system: CLK4
CSF1R-autoinhibited = system: CSF1R-autoinhibited
CSF1R = system: CSF1R
CSK = system: CSK
CSNK1A1L = system: CSNK1A1L
CSNK1A1 = system: CSNK1A1
CSNK1D = system: CSNK1D
CSNK1E = system: CSNK1E
CSNK1G1 = system: CSNK1G1
CSNK1G2 = system: CSNK1G2
CSNK1G3 = system: CSNK1G3
CSNK2A1 = system: CSNK2A1
CSNK2A2 = system: CSNK2A2
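Note: KINOMEscan kinase panel screen.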

With `Cc1c(Cn2c3ccccc3n3c(=O)cc(N4CCOCC4)nc23)cccc1C(F)(F)F` [GSK2306394] the “%Inh” value (CDKL5) was 0%, the “%Inh” value (CHEK1) was 12% and the “%Inh” value (CHEK2) was 0%. The “%Inh” value (CIT) was 30%, the “%Inh” value (CLK1) was 18% and the “%Inh” value (CLK2) was 11%. For the same compound, the “%Inh” value (CLK3) was 0%, the “%Inh” value (CLK4) was 20% and the “%Inh” value (CSF1R-autoinhibited) was 0%. The “%Inh” value (CSF1R) was 0%, the “%Inh” value (CSK) was 0% and the “%Inh” value (CSNK1A1L) was 0%. For the same compound, the “%Inh” value (CSNK1A1) was 19%, the “%Inh” value (CSNK1D) was 10% and the “%Inh” value (CSNK1E) was 12%. The “%Inh” value (CSNK1G1) was 9%, the “%Inh” value (CSNK1G2) was 43% and the “%Inh” value (CSNK1G3) was 17%. For the same compound, the “%Inh” value (CSNK2A1) was 6% and the “%Inh” value (CSNK2A2) was 14%.

`CNc1nc(-c2ccc3c(N)n[nH]c3c2)cc(N2C[C@@H](C(=O)NC3CCCCC3)OC[C@H]2C)n1` [GSK2375584] was tested, and the “%Inh” value (CDKL5) was 1%, the “%Inh” value (CHEK1) was 7% and the “%Inh” value (CHEK2) was 27%. For the same compound, the “%Inh” value (CIT) was 0%, the “%Inh” value (CLK1) was 21% and the “%Inh” value (CLK2) was 0%. For the same compound, the “%Inh” value (CLK3) was 0%, the “%Inh” value (CLK4) was 20% and the “%Inh” value (CSF1R-autoinhibited) was 37%. The “%Inh” value (CSF1R) was 2%, the “%Inh” value (CSK) was 1% and the “%Inh” value (CSNK1A1L) was 16%. For the same compound, the “%Inh” value (CSNK1A1) was 66%, the “%Inh” value (CSNK1D) was 41% and the “%Inh” value (CSNK1E) was 38%. The “%Inh” value (CSNK1G1) was 2%, the “%Inh” value (CSNK1G2) was 4% and the “%Inh” value (CSNK1G3) was 26%. The “%Inh” value (CSNK2A1) was 1% and the “%Inh” value (CSNK2A2) was 8%.

For `O=c1cc(N2CCOCC2)nc2n(Cc3cccc(Cl)c3Cl)c3ccccc3n12` [GSK2299009], the “%Inh” value (CDKL5) was 7%, the “%Inh” value (CHEK1) was 3% and the “%Inh” value (CHEK2) was 0%. The “%Inh” value (CIT) was 21%, the “%Inh” value (CLK1) was 27% and the “%Inh” value (CLK2) was 2%. The “%Inh” value (CLK3) was 1%, the “%Inh” value (CLK4) was 8% and the “%Inh” value (CSF1R-autoinhibited) was 0%. For the same compound, the “%Inh” value (CSF1R) was 28%, the “%Inh” value (CSK) was 21% and the “%Inh” value (CSNK1A1L) was 11%. The “%Inh” value (CSNK1A1) was 0%, the “%Inh” value (CSNK1D) was 19% and the “%Inh” value (CSNK1E) was 41%. The “%Inh” value (CSNK1G1) was 8%, the “%Inh” value (CSNK1G2) was 0% and the “%Inh” value (CSNK1G3) was 17%. For the same compound, the “%Inh” value (CSNK2A1) was 11% and the “%Inh” value (CSNK2A2) was 31%.

For `COc1ccc(CSc2nnc(-c3ccc4ncsc4c3)o2)cc1C(F)(F)F`, the “%Inh” value (CDKL5) was 8%, the “%Inh” value (CHEK1) was 1% and the “%Inh” value (CHEK2) was 17%. For the same compound, the “%Inh” value (CIT) was 9%, the “%Inh” value (CLK1) was 90.5% and the “%Inh” value (CLK2) was 39%. For the same compound, the “%Inh” value (CLK3) was 0%, the “%Inh” value (CLK4) was 83% and the “%Inh” value (CSF1R-autoinhibited) was 0%. The “%Inh” value (CSF1R) was 1%, the “%Inh” value (CSK) was 0% and the “%Inh” value (CSNK1A1L) was 0%. The “%Inh” value (CSNK1A1) was 0%, the “%Inh” value (CSNK1D) was 0% and the “%Inh” value (CSNK1E) was 0%. For the same compound, the “%Inh” value (CSNK1G1) was 0%, the “%Inh” value (CSNK1G2) was 0% and the “%Inh” value (CSNK1G3) was 0%. For the same compound, the “%Inh” value (CSNK2A1) was 0% and the “%Inh” value (CSNK2A2) was 2%.

For `O=C(Nc1n[nH]c2nc(-c3cccs3)c(Br)cc12)C1CC1` [SB-735297], the “%Inh” value (CDKL5) was 0%, the “%Inh” value (CHEK1) was 0% and the “%Inh” value (CHEK2) was 0%. The “%Inh” value (CIT) was 0%, the “%Inh” value (CLK1) was 11% and the “%Inh” value (CLK2) was 0%. For the same compound, the “%Inh” value (CLK3) was 0%, the “%Inh” value (CLK4) was 0% and the “%Inh” value (CSF1R-autoinhibited) was 0%. For the same compound, the “%Inh” value (CSF1R) was 0%, the “%Inh” value (CSK) was 12% and the “%Inh” value (CSNK1A1L) was 6%. The “%Inh” value (CSNK1A1) was 0%, the “%Inh” value (CSNK1D) was 0% and the “%Inh” value (CSNK1E) was 0%. The “%Inh” value (CSNK1G1) was 0%, the “%Inh” value (CSNK1G2) was 0% and the “%Inh” value (CSNK1G3) was 17%. For the same compound, the “%Inh” value (CSNK2A1) was 26% and the “%Inh” value (CSNK2A2) was 51%.

In the case of `Cc1cccc2c(-c3ccncn3)c(-c3ccc(F)cc3)nn12` [GW515532], the “%Inh” value (CDKL5) is reported as 0%, the “%Inh” value (CHEK1) is reported as 5% and the “%Inh” value (CHEK2) is reported as 0%. For the same compound, the “%Inh” value (CIT) was 82%, the “%Inh” value (CLK1) was 99.9% and the “%Inh” value (CLK2) was 0%. For the same compound, the “%Inh” value (CLK3) was 100%, the “%Inh” value (CLK4) was 22% and the “%Inh” value (CSF1R-autoinhibited) was 0%. For the same compound, the “%Inh” value (CSF1R) was 0%, the “%Inh” value (CSK) was 0% and the “%Inh” value (CSNK1A1L) was 0%. The “%Inh” value (CSNK1A1) was 50%, the “%Inh” value (CSNK1D) was 81% and the “%Inh” value (CSNK1E) was 100%. The “%Inh” value (CSNK1G1) was 14%, the “%Inh” value (CSNK1G2) was 0% and the “%Inh” value (CSNK1G3) was 99.9%. The “%Inh” value (CSNK2A1) was 1% and the “%Inh” value (CSNK2A2) was 0%.

In the case of `O=C(Nc1n[nH]c2nc(-c3cccs3)c(Br)cc12)C1CCCC1` [SB-743341], the “%Inh” value (CDKL5) is reported as 0%, the “%Inh” value (CHEK1) is reported as 9% and the “%Inh” value (CHEK2) is reported as 9%. The “%Inh” value (CIT) was 4%, the “%Inh” value (CLK1) was 0% and the “%Inh” value (CLK2) was 18%. The “%Inh” value (CLK3) was 31%, the “%Inh” value (CLK4) was 12% and the “%Inh” value (CSF1R-autoinhibited) was 0%. The “%Inh” value (CSF1R) was 18%, the “%Inh” value (CSK) was 9% and the “%Inh” value (CSNK1A1L) was 13%. The “%Inh” value (CSNK1A1) was 27%, the “%Inh” value (CSNK1D) was 0% and the “%Inh” value (CSNK1E) was 0%. The “%Inh” value (CSNK1G1) was 0%, the “%Inh” value (CSNK1G2) was 0% and the “%Inh” value (CSNK1G3) was 0%. The “%Inh” value (CSNK2A1) was 10% and the “%Inh” value (CSNK2A2) was 17%.

`Fc1ccc(-c2nc3n(c2-c2ccncc2)CCS3)cc1` [GI98581] was tested, and the “%Inh” value (CDKL5) was 0%, the “%Inh” value (CHEK1) was 0% and the “%Inh” value (CHEK2) was 0%. For the same compound, the “%Inh” value (CIT) was 92.9%, the “%Inh” value (CLK1) was 28% and the “%Inh” value (CLK2) was 0%. The “%Inh” value (CLK3) was 0%, the “%Inh” value (CLK4) was 9% and the “%Inh” value (CSF1R-autoinhibited) was 0%. The “%Inh” value (CSF1R) was 0%, the “%Inh” value (CSK) was 0% and the “%Inh” value (CSNK1A1L) was 30%. For the same compound, the “%Inh” value (CSNK1A1) was 84%, the “%Inh” value (CSNK1D) was 95.3% and the “%Inh” value (CSNK1E) was 98.2%. For the same compound, the “%Inh” value (CSNK1G1) was 14%, the “%Inh” value (CSNK1G2) was 17% and the “%Inh” value (CSNK1G3) was 32%. The “%Inh” value (CSNK2A1) was 10% and the “%Inh” value (CSNK2A2) was 6%.
